# Compound activity deposited in PubChem BioAssay by several laboratories.
# S1P4 antagonist: blocks the human S1P4 receptor | inhibition, % at 4.98 µM | AID 1510 | O95977 | hit rate 0.26% among 220,000 | S1P4-expressing cells, antagonist mode, reporter read-out; in the data active = inhibition above about 29%;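 note: 0% = wells stimulated with agonist and 100% = vehicle wells without agonist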
# S1P3 antagonist: blocks the human S1P3 receptor | Q99500 | CHO S1P3 NFAT-BLA reporter, FRET fluorescence, antagonist mode | inhibition, % at 4.98 µM | hit rate 0.27% among 170,000 | AID 485;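 active = inhibition above the plate cutoff, the mean inhibition of test wells on that plate plus 3 SD, cut at about 28% in these data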;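 note: cells challenged with S1P at its EC80 of 0.8 µM; blue over green emission ratio from cleaved BLA substrate after 4 h stimulation; 0% = S1P-stimulated wells and 100% = unstimulated DMSO-only wells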
# Cl transport mod: modulates chloride dependent transport by human KCC2; AID 1456; B-score of Tl+ flux slope (higher = more flux/activation; lower = inhibition) at 10 µM; KCC2 cells, thallium flux FluoZin-2 fluorescence; Q9H2X9; hit rate 2.2% among 190,000;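 active = thallium flux slope and its plate-corrected score both differing from the plate sample mean at a set confidence after two filtering rounds, in either direction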;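 note: slope of fluorescence scaled to starting intensity during 10 to 20 s after thallium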
# Target sequence (Q9H2X9 whole entry, looked up): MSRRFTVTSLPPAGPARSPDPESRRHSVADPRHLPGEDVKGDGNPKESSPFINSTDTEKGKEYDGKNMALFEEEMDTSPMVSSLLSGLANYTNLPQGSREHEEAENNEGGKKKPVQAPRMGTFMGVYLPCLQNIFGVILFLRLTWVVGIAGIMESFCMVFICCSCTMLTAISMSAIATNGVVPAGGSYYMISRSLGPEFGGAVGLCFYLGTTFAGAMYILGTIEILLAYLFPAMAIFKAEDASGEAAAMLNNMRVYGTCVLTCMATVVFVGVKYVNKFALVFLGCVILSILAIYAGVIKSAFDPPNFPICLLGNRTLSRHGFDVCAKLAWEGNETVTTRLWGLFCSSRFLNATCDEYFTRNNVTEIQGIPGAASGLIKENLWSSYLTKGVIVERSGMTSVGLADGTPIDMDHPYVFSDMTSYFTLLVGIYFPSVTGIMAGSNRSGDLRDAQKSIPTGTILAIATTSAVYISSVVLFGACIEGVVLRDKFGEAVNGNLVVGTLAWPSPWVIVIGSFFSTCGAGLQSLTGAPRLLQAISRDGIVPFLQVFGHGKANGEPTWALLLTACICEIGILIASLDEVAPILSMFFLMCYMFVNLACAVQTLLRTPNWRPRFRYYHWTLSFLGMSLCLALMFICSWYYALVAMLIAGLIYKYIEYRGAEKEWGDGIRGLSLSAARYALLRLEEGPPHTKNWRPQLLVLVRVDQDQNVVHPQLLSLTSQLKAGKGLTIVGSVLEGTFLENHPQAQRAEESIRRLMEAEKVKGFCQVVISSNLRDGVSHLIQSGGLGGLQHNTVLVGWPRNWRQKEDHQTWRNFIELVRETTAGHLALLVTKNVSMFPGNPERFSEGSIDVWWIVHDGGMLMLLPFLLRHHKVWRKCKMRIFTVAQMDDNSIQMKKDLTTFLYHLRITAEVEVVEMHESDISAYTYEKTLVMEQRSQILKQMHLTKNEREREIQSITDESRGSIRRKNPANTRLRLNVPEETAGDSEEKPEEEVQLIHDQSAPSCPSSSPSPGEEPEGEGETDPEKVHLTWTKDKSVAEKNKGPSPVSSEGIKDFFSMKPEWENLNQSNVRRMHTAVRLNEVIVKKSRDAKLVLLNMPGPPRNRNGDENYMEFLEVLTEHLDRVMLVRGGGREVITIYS
# S1P4 agonist: human S1P4 receptor agonism; O95977; S1P4-expressing cell line, agonist reporter assay; activation, % at 4.98 µM; hit rate 0.35% among 220,000; AID 1509; in the data active = activation above about 11%;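 note: 0% = DMSO vehicle and 100% = reference agonist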
# ROMK mod: modulates human ROMK potassium channel activity | AID 1918 | B-score at 10 µM | Tet-inducible ROMK, thallium flux fluorescence; actives lie on both sides | P48048 | hit rate 2% among 130,000;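 active = signal ratio slope over the read window, or its plate-corrected B-score, at least 3 SD from the plate mean, either direction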;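 note: B-score of the F/F0 ratio slope over 7 to 12 s after thallium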
# RAM network inh: blocks the yeast RAM network. hit rate 1.8% among 190,000. inhibition, % at 50 µM. AID 868. S. cerevisiae dse1pr::URA3 reporter, 5-FOA growth OD615, 2 d; analog-sensitive cbk1-as2 kinase mutant strain;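 active = inhibition above a set limit, 3 SD over mean compound inhibition, cut at about 8.4% in these data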;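 note: 0% = DMSO-only wells with no growth and 100% = 10 µM 1-NA-PP1 full growth; inhibition rescues growth on 5-FOA so higher OD means more RAM inhibition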
# KCC2 secondary: KCC2 (human) modulation, secondary assay; hit rate 15% among 3,700; normalised thallium flux (F/F0 slope) at 10 µM; shares compounds with Cl transport mod; HEK293-KCC2, thallium flux, FluoZin2 fluorescence; stronger effect = higher value; AID 1713;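 active = thallium flux slope above the same plate's solvent-only control mean plus 3 SD; inconclusive = the two replicate wells disagree; inactive = no significant difference from solvent-only control wells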
# KCC2 bumet counter: thallium flux persisting under bumetanide in KCC2 cells, counter-screen secondary assay. shares compounds with Cl transport mod. HEK293-KCC2 + bumetanide/ouabain, thallium flux FluoZin2; stronger effect = higher value. normalized thallium flux at 10 µM. hit rate 49% among 3,700;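 active = thallium entry rate above the same plate's blocked-transporter control wells by more than 3 SD; inconclusive = the two repeat wells disagree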;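 note: raw slope of fluorescence over initial fluorescence between 10 and 20 s after thallium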
# KCC2 secondary2: confirmation of human KCC2 transport modulators | HEK293-KCC2, thallium flux FluoZin2 fluorescence; actives lie on both sides; F/F0 rise rate, 10–20 s post-thallium | hit rate 23% among 3,700 | shares compounds with Cl transport mod | normalized thallium flux at 10 µM | AID 1715;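 active = thallium flux slope more than 3 SD above or below the plate's solvent-only control mean, mostly below; inconclusive = the two repeat wells disagreed; inactive = no significant shift from solvent-only controls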;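 note: raw slope with 0.1% DMSO as baseline and bumetanide as block control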
# HEK293 Tl flux: acts in parental HEK cells, KCC2 counter-screen; shares compounds with Cl transport mod; hit rate 46% among 3,700; AID 1716; HEK293 parental cells, thallium flux FluoZin2, ouabain; baseline-ratio fluorescence slope, 10–20 s after thallium; thallium flux rate (normalised fluorescence) at 10 µM;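 active = thallium flux rate significantly above the same plate's solvent-only control wells, beyond their mean plus 3 SD; inconclusive = the two replicate wells gave conflicting results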
# KCC2 retest ouab: confirmation of human KCC2 modulators with ouabain; shares compounds with Cl transport mod; raw Tl+ flux slope (below DMSO = inhibition, above = activation) at 10 µM; hit rate 48% among 3,700; HEK293-KCC2, thallium flux FluoZin2 fluorescence; bidirectional: low = inhibitor, high = activator; AID 1717;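 active = thallium flux slope beyond 3 SD from same-plate DMSO control mean in most replicates, usually higher, sometimes lower; inconclusive = repeat tests gave conflicting results; inactive = no significant difference from controls in most replicates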;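 note: slope of initial-normalized fluorescence between seconds 10 and 20 after thallium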
# HEK293 Tl flux2: parental HEK flux effect, counter-screen 2. HEK293 parental, thallium flux FluoZin-2 fluorescence slope. thallium flux slope at 10 µM. AID 1718. hit rate 33% among 3,700. shares compounds with Cl transport mod;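 active = thallium flux slope above the same plate's solvent-control mean plus 3 SD in both duplicate wells; inconclusive = duplicate wells that disagreed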;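 note: run without ouabain in cells lacking the KCC2 cotransporter; slope of fluorescence scaled to its starting value between 10 and 20 s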
# S1P4 ag conf: human S1P4 agonism, confirmation; shares compounds with S1P4 agonist; S1P4 agonist cell-based reporter assay; activation, % at 4.98 µM; hit rate 7% among 740; AID 1523; in the data active = activation above about 12%;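 note: 0% = vehicle and 100% = full reference agonist response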
# S1P1 agonist: activates human S1P1, counter-screen for S1P4 agonists | shares compounds with S1P4 agonist | S1P1 agonist cell-based assay, activation | activation, % at 4.98 µM | hit rate 4% among 740 | AID 1563; in the data active = activation above about 21%;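 note: 0% = vehicle wells and 100% = reference agonist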
# Numbers without * were called inactive; ? = inconclusive; . = not tested or not shown. A selection: hits, their analogues and other compounds. The true share with any hit is near 5.1%.
SMILES,S1P4 antagonist,S1P3 antagonist,Cl transport mod,S1P4 agonist,ROMK mod,RAM network inh,KCC2 secondary,KCC2 bumet counter,KCC2 secondary2,HEK293 Tl flux,KCC2 retest ouab,HEK293 Tl flux2,others
C[n+]1ccc(-c2ccncc2)cc1,6,-5,-0.045,12*,1.1,1,.,.,.,.,.,.,S1P4 ag conf=-2;S1P1 agonist=-8
CN1CCN(Cc2nc3ccccc3n2C)CC1,7,-18,6.9*,1,.,1,0.0061,0.0047,?,0.0079,?,0.011,
O=C1N(CN2CCOCC2)c2ccccc2C1(O)c1c[nH]c2ccccc12 (stereo not drawn),-2,-5,.,-2,.,0,0.0091,?,0.03,0.0074,0.021,0.011,
O=C1NC(=O)N(c2cccc(Br)c2)C(=O)/C1=C/c1ccsc1,-1,0,-1.2,0,-0.55,0,.,.,.,.,.,.,
O=c1c(C=Nc2cccnc2Cl)c(O)n(CCCCl)c(=O)n1C1CCCCC1,-11,2,1.3,1,-0.39,8,.,.,.,.,.,.,
O=C1NC(=O)C(=Cc2coc3ccccc3c2=O)C(=O)N1,3,-2,-4.1*,0,-0.58,-2,0.0058,0.0058*,?,0.0059*,0.014*,0.0099,
COc1cccc(-c2nc(CS(=O)CC(=O)N3CCC4(CC3)OCCO4)c(C)o2)c1 (stereo not drawn),-10,-26,-5.5*,2,.,1,0.0071,0.0046,?,0.0066,0.017,0.0097,
CN1CCC2(CC1)CC(NC=O)c1ccccc1O2 (stereo not drawn),-2,-20,.,13*,0.35,2,.,.,.,.,.,.,S1P4 ag conf=-1;S1P1 agonist=-8
CCCCNC(=O)Nc1ccc(C(O)(C(=O)OC)C(F)(F)F)cc1 (stereo not drawn),-15,.,.,-2,0.04,2,.,.,.,.,.,.,
O=c1c2ccccc2[nH]c(=S)n1-c1ccc(Br)cc1,8,-6,20*,0,-0.65,3,0.0064,0.041*,0.042*,0.028*,0.044*,0.027*,
CC1(c2ccccc2)NCCN2C(=O)CSC21 (stereo not drawn),-1,.,-2.3,-3,-0.0093,1,0.0086,0.0061,0.035,0.0045,0.02,0.011,
O=c1c2cc(Br)ccc2[nH]c(=S)n1-c1ccccc1,4,2,20*,0,0.39,2,0.008,0.027*,0.042*,0.022*,0.033*,0.023*,
CCOC(=O)C1=C(C)N(C)C2(C)CC1c1ccccc1O2 (stereo not drawn),-9,2,-0.59,0,.,0,.,.,.,.,.,.,
c1ccc2c3c([nH]c2c1)C1(CCNCC1)NCC3,9,-1,1.4,-1,.,.,.,.,.,.,.,.,
CC(C)(O)[C@H]1O[C@H]2CC[C@@]3(C)[C@@](O)(CC[C@H]4Cc5c([nH]c6ccccc56)[C@@]43C)C2=CC1=O,14,4,1.3,0,0.27,0,.,.,.,.,.,.,
CC(NC(C)(C)C)C(=O)c1cccc(Cl)c1 (stereo not drawn),-5,-4,7.7*,0,.,0,0.0058,0.0043,0.029,0.0071,0.018,0.0094,
O=c1c(C=NCc2cccs2)c(O)n(C2CCCCC2)c(=O)n1C1CCCCC1,7,.,-3*,-3,-1,1,?,0.0044,0.03,0.0072,0.02,0.01,
C=CCN1C(=O)NC(=O)C(CCc2ccncc2)(CCc2ccncc2)C1=O,-9,3,0.48,1,.,0,.,.,.,.,.,.,
CCCCNC(=O)Nc1ccc(C(O)(C(=O)OCC)C(F)(F)F)cc1 (stereo not drawn),1,.,-4.7*,1,-0.59,0,0.0078,0.0069,0.032,?,0.022,0.0099,
CCOCCCNC(=O)C1c2cc(OC)c(OC)cc2C(=O)N2CCCCC12 (stereo not drawn),1,-8,0.8,10,0.11,1,.,.,.,.,.,.,
CCCCCCn1c(O)c(C=NC2CCN(Cc3ccccc3)CC2)c(=O)[nH]c1=O,-14,.,.,1,0.026,1,0.018,0.0046,?,0.007,0.015,0.0096,
Nc1ccccc1C(=O)OCC(=O)N1CCc2ccccc21,5,.,.,-1,-0.43,2,0.0062,?,0.03,?,0.013*,0.011,
COc1cc2c3c(c1OC)-c1cc(O)ccc1CC3NCC2 (stereo not drawn),-5,11,-1.2,-1,-0.51,1,.,.,.,.,.,.,
O=c1[nH]c(=S)[nH]c(O)c1N=Nc1ccc(OC(F)F)cc1,-24,-30,42*,-1,0.85,7,?,0.073*,0.035,0.011*,0.069*,0.011,
Fc1ccc(C2NCCc3[nH]cnc32)cc1 (stereo not drawn),1,-10,0.2,4,0.94,1,.,.,.,.,.,.,
SMILES,S1P4 antagonist,S1P3 antagonist,Cl transport mod,S1P4 agonist,ROMK mod,RAM network inh,KCC2 secondary,KCC2 bumet counter,KCC2 secondary2,HEK293 Tl flux,KCC2 retest ouab,HEK293 Tl flux2,others
CC(C)NC(C)C(=O)c1ccc2ccccc2c1 (stereo not drawn),0,-14,1.4,1,0.86,1,.,.,.,.,.,.,
CS(=O)(=O)Nc1ccc(Cc2noc(-c3ccc4[nH]cc(CCN)c4c3)n2)cc1,9,-23,0.024,1,.,.,.,.,.,.,.,.,
C=CCn1c(O)c(C=NC2CCN(Cc3ccccc3)CC2)c(=O)[nH]c1=O,-6,-4,0.0067,-1,-1.4,.,.,.,.,.,.,.,
COc1ccc(N=Nc2c(O)[nH]c(=S)[nH]c2=O)cc1,-22,-10,-0.012,2,-0.78,7,.,.,.,.,.,.,
COc1cc2c(cc1OC)-c1c(OC)c(OC)cc3c1[C@H](C2)[N+](C)(C)CC3,14,1,3.1*,1,-0.24,0,0.0075,?,0.029,0.0076,0.018,0.011,
O=C1CSC2N1CCNC21CCCCC1 (stereo not drawn),-12,-30,-0.032,1,0.094,0,.,.,.,.,.,.,
O=C1CC(c2ccccc2)CN1 (stereo not drawn),-5,1,-0.12,1,.,.,.,.,.,.,.,.,
